Out of some 5,500 compounds screened, about 2,000 (36%) were called active. Inconclusive results (about 18%) are left out. Cut-off read from the data, not from the text of the source: active = normalized growth mostly below about 0.91 (no sharp cut-off); inconclusive = no clear call, values can overlap the other calls; inactive = mostly above about 0.92. This is one part of the list.
Test: chemical genetic growth profiling, strain panel (AID 1159580);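 note: tested at 20 µM; growth read once vehicle control cultures reached saturation at 30 °C; 1 = growth at the plate median or of vehicle wells; lower values mean less growth of the strain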
Details: S. cerevisiae deletion strains, growth OD

Measured: normalized growth

COC(=O)CCCOc1ccc(Cl)cc1Cl
inactive: locus YAL013W, strain DEP1, hits give low values 0.986 | locus YAL021C, strain ccr4, hits give low values 0.988 | locus YAL026C, strain drs2, hits give low values 0.966 | locus YAL030W, strain snc1, hits give low values 0.968 | locus YBL061C, strain skt5, hits give low values 0.952 | locus YBR009C, strain hhf1, hits give low values 0.955 | locus YBR021W, strain FUR4, hits give low values 0.931 | locus YBR023C, strain chs3, hits give low values 0.96 | locus YBR171W, strain sec66, hits give low values 0.916 | locus YBR229C, strain ROT2, hits give low values 0.993 | locus YBR231C, strain swc5, hits give low values 0.964 | locus YBR279W, strain paf1, hits give low values 0.961 | locus YCL011C, strain gbp2, hits give low values 0.967 | locus YCL016C, strain dcc1, hits give low values 0.959 | locus YCL029C, strain bik1, hits give low values 1 | locus YCL061C, strain MRC1, hits give low values 0.953 | locus YCL069W, strain vba3, hits give low values 0.962 | locus YCR088W, strain abp1, hits give low values 0.955 | locus YDL005C, strain med2, hits give low values 0.958 | locus YDL035C, strain GPR1, hits give low values 1 | locus YDL040C, strain nat1, hits give low values 0.954 | locus YDL074C, strain BRE1, hits give low values 0.999 | locus YDL101C, strain DUN1, hits give low values 1.02 | locus YDL134C, strain PPH21, hits give low values 0.998 | locus YDL185W, strain tfp1, hits give low values 0.988 | locus YDL192W, strain arf1, hits give low values 0.996 | locus YDR001C, strain nth1, hits give low values 0.967 | locus YDR069C, strain doa4, hits give low values 0.967 | locus YDR101C, strain arx1, hits give low values 0.987 | locus YDR137W, strain rgp1, hits give low values 0.899 | locus YDR150W, strain NUM1, hits give low values 0.989 | locus YDR159W, strain sac3, hits give low values 0.956 | locus YDR162C, strain NBP2, hits give low values 0.991 | locus YDR195W, strain ref2 0.972 | locus YDR297W, strain sur2, hits give low values 0.961 | locus YDR318W, strain mcm21, hits give low values 0.993 | locus YDR334W, strain swr1, hits give low values 0.974 | locus YDR335W, strain msn5, hits give low values 0.968 | locus YDR388W, hits give low values 0.992 | locus YDR392W, strain spt3, hits give low values 0.902 | locus YDR502C, strain sam2, hits give low values 0.995 | locus YEL003W, strain gim4, hits give low values 0.966 | locus YEL037C, strain rad23, hits give low values 0.968 | locus YEL061C, strain CIN8 (second series), hits give low values 0.961 | locus YEL061C, strain CIN8, hits give low values 0.985 | locus YER015W, strain faa2, hits give low values 0.959 | locus YER016W, strain bim1, hits give low values 0.964 | locus YER110C, hits give low values 0.995 | locus YER111C, strain swi4, hits give low values 0.956 | locus YER155C, strain BEM2 (second series), hits give low values 0.922 | locus YER155C, strain BEM2, hits give low values 0.984 | locus YER167W, strain BCK2, hits give low values 1 | locus YFR010W, strain ubp6, hits give low values 0.974 | locus YGL078C, strain dbp3, hits give low values 0.983 | locus YGL086W, strain mad1, hits give low values 0.991 | locus YGL167C, strain pmr1, hits give low values 0.953 | locus YGL173C, strain kem1, hits give low values 0.948 | locus YGL227W, strain vid30, hits give low values 0.95 | locus YGL240W, strain doc1, hits give low values 0.949 | locus YGL248W, strain PDE1, hits give low values 1 | locus YGL253W, strain hxk2, hits give low values 0.965 | locus YGR078C, strain PAC10, hits give low values 0.991 | locus YGR135W, strain pre9, hits give low values 0.994 | locus YGR229C, strain SMI1, hits give low values 0.994 | locus YGR252W, strain gcn5, hits give low values 0.977 | locus YHR013C, strain ard1, hits give low values 0.958 | locus YHR027C, strain rpn1, hits give low values 0.975 | locus YHR030C, strain SLT2, hits give low values 0.994 | locus YHR079C, strain IRE1 (second series), hits give low values 1 | locus YHR094C, strain hxt1, hits give low values 0.985 | locus YHR129C, strain ARP1, hits give low values 0.994 | locus YHR142W, strain chs7, hits give low values 0.965 | locus YHR200W, strain rpn10, hits give low values 0.996 | locus YIL066C, strain RNR3, hits give low values 0.993 | locus YIL073C, strain SPO22, hits give low values 1.07 | locus YIL125W, strain kgd1, hits give low values 0.983 | locus YIR030C, strain dcg1, hits give low values 0.994 | locus YJL092W, strain hpr5, hits give low values 0.957 | locus YJL095W, strain BCK1 (second series), hits give low values 0.955 | locus YJL095W, strain BCK1, hits give low values 0.942 | locus YJL115W, strain asf1, hits give low values 0.967 | locus YJL129C, strain trk1, hits give low values 0.931 | locus YJL134W, strain LCB3, hits give low values 0.995 | locus YJL154C, strain vps35, hits give low values 0.971 | locus YJL164C, strain tpk1, hits give low values 0.964 | locus YJL166W, strain qcr8, hits give low values 0.955 | locus YJL168C, strain set2, hits give low values 1.01 | locus YJL187C, strain SWE1 (second series), hits give low values 1 | locus YJL187C, strain SWE1, hits give low values 0.973
